Source: PubChem BioAssay
Compounds with a hit are over-represented: about 11% of the library has one in this group of screens.
JMJD2A Tudor – JMJD2A Tudor domain (human) inhibition; O75164; AlphaScreen JMJD2A-Tudor / H3K4me3 peptide binding; 4.4% of 390,000 active; Potency, µM (highest dose often 114 µM), for inactives: at the highest dose activity change, negative = inhibition, hits mostly inhibitors; AID 504339; further: on the % scale 0 is the no-effect control and ±100 the full control effect; nearly all actives have a fitted effect of over 50% in size
Target sequence (O75164 whole entry, looked up, the tested form may be a part): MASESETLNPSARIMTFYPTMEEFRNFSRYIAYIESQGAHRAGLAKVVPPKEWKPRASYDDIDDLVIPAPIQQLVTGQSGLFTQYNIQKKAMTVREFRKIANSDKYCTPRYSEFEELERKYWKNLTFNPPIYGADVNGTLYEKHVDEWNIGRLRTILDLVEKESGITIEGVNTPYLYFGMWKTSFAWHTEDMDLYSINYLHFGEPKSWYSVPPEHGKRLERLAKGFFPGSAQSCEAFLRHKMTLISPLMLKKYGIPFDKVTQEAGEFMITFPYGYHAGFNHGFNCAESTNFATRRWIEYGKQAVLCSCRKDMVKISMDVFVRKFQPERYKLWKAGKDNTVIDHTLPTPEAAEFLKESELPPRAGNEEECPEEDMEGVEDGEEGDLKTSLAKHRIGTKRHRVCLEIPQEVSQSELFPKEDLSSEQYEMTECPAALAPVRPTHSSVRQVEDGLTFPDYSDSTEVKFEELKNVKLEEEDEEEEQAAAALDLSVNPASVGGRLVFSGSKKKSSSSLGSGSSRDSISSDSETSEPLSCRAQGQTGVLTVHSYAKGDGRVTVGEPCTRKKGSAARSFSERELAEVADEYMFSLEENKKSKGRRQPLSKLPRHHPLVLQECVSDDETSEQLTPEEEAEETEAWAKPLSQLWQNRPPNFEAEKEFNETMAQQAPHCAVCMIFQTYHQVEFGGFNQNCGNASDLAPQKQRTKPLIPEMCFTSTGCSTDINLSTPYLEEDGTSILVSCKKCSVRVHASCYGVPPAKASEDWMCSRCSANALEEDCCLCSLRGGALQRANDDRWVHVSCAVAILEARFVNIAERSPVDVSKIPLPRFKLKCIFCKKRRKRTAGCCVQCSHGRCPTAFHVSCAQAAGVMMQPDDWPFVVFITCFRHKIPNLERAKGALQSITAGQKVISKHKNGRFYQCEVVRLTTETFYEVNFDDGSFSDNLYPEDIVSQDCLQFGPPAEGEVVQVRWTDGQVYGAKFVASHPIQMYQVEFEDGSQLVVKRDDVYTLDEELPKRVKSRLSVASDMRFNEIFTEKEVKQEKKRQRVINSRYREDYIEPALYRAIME
G9a block – blocks human histone lysine methyltransferase G9a; Potency, µM (top dose mostly 102 µM), without a hit: at the highest dose activity, negative = inhibition, most hits filed as inhibitors; AID 504332; G9a H3K9 monomethylation, AlphaScreen, 2 h; 8.8% of 350,000 active; further: on the % scale 0 is the no-effect control and ±100 the full control effect; nearly all actives have a fitted effect of over 75% in size
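Readings reflect AlphaScreen signal from monomethyl-H3K9 antibody detection. HMT at 20 nM; substrate b-H3K9 500 nM; cofactor SAM 20 uM; 2 h RT reaction; compounds tested as titrations in qHTS with 15 min preincubation.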
HP1b chromo inh – blocks HP1-beta chromodomain binding to methylated histone tails; 0.56% of 390,000 active; AID 540317; AlphaScreen HP1-beta / biotin-H3K9me3 peptide binding; Potency, µM (series often up to 114 µM), for inactives: at the top dose activity change, negative = inhibition, most hits filed as inhibitors; further: nearly all actives have a fitted effect of over 70% in size
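HP1-beta protein (50 nM final) preincubated 30 min at room temperature with biotinylated H3(1-18)K9me3 peptide (50 nM) in PBS pH 7.4, 0.01% Tween-20, then compound added for 30 min. AlphaScreen streptavidin donor/nickel chelate acceptor beads (10 ug/mL final), 30 min dark, luminescence read.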
BAZ2B inh – BAZ2B (human) inhibition | Q9UIF8 | AlphaScreen BAZ2B-H3K14Ac peptide displacement | Potency, µM (highest dose often 114 µM), inactives show top-dose activity change, negative = inhibition, hits mostly inhibitors | 4.4% of 360,000 active; further: on the % scale 0 is the no-effect control and ±100 the full control effect; nearly all actives have a fitted effect of over 60% in size
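BAZ2B 50 nM plus b-H3(5-23)K14Ac 50 nM, PBS pH 7.4/0.01% Tween-20, 30 min RT; compound added (max 110 uM), 30 min RT; streptavidin donor/Ni-chelate acceptor beads 10 ug/mL final, 20 min dark; AlphaScreen read.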
L3MBTL1 block – inhibitors of human L3MBTL1 | Potency, µM (top dose mostly 57.1 µM), for inactives: at the top dose activity, negative = inhibition, most hits filed as inhibitors | AlphaScreen L3MBTL1–H3K9me1 peptide binding | 0.66% of 230,000 active; further: on the % scale 0 is the no-effect control and ±100 the full control effect; nearly all actives have a fitted effect of over 60% in size
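L3MBTL1 50 nM + b-AHA-H3(1-15)K9me1 75 nM, 30 min RT; compound added, 30 min RT; streptavidin donor/Ni-chelate acceptor beads 10 ug/mL each final, 30 min RT dark; AlphaScreen read.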
Numbers without * were called inactive; ? = inconclusive; · = no result given; ! = not active in a repeat; [ ] = dose if it differs, or a comment. The call rests on the fitted dose curve; in most records, active means well fitted inhibition curve with a large enough effect; inconclusive means small, poorly fitted or top-dose-only effect; inactive means no such curve, though single readings can be large or run the other way. Potency means the concentration at half of the fitted maximal effect.

SMILES	JMJD2A Tudor	G9a block	HP1b chromo inh	BAZ2B inh	L3MBTL1 block
CCC(=O)c1ccc(OC(=O)Cc2ccc(OC)cc2)cc1	9%	·	60%	-1%	6%
CCc1ccc(-c2cn3c(n2)sc2cc(C(=O)NCCC4=CCCCC4)ccc23)cc1	-12%	?	32%	-12%	·
O=C(c1ccccc1Cl)N1CCN(c2ncccn2)CC1	7%	·	19%	·	·
COc1ccc(S(=O)(=O)Nc2ccc(-c3ccc4nncn4n3)cc2)c(OC)c1	-15%	10µM*	?	4%	-5%
COc1ccc(CCNC(=O)c2cc3c(=O)n(C)c4cc(Cl)ccc4c3s2)cc1OC	-14%	-21%[59 µM]	15%	·	·
S=c1[nH]nc(-c2cc(-c3ccccc3)n[nH]2)n1/N=C/C(Br)=C/c1ccccc1	56µM*	22µM*	18%	10µM*	?
Cn1ncc(S(=O)(=O)Cc2ccccc2)c(Br)c1=O	·	1.5µM*	·	·	·
COc1ccc(NC(=O)c2ccco2)cc1NC(=O)COc1ccccc1Cl	-4%	26%[59 µM]	30%	1%	·
COC(=O)c1ccccc1S(=O)(=O)N1CCC(C(=O)OCC(=O)NC2CCCCC2C)CC1 (centres undefined)	-8%	20µM*	28%	9%	11%
CN1C(=O)C(O)(CC(=O)c2cccs2)c2ccccc21 (centres undefined)	-12%	-7%	54%	-5%	6%
N#CCc1c(C#N)c(N)nc(N2CCN(c3ccc(F)cc3)CC2)c1C#N	?	50µM*	13%	13%	·
CC(C)CNC(=O)Nc1cc(C(=O)NCc2ccc(C(C)C)cc2)ccc1N1CCCC1	-13%	11%[12.7 µM]	13%	-16%	·
C#CCOCCOCCOCCNc1nc(N2CCN(C(=O)C(Cc3cc4ccccc4[nH]3)n3cc(C(N)Cc4ccc(O)cc4)nn3)CC2)nc(N2CCN(C(=O)C(CCC(=O)O)n3cc(C(N)C(C)CC)nn3)CC2)n1 (centres undefined)	45µM*	-29%[2.33 µM]	-6%	32µM*	25µM*
Cc1cc(C)cc(NC(=O)Nc2cnccn2)c1	-5%	·	31%	-5%	·
Cc1cc(-c2n[nH]c(=S)n2/N=C/c2cccc([N+](=O)[O-])c2)n[nH]1	7.9µM*	1.6µM*	?	-12%	1%
CCOCCCNCc1ccc(Cl)cc1	1.1µM*	11µM*	?	71µM*	5%
CCn1c(CN2CCC(C)CC2)nc2cc(NC(=O)COc3ccc([N+](=O)[O-])cc3)ccc21	-11%	2%[59 µM]	50%	-11%	·
CC(=O)Nc1nonc1-c1nnc(SCc2ccccc2C)n1C	-8%	-2%[59 µM]	27%	-12%	·
CC(=O)c1cc(CN2CCC(N3CCC(C(=O)N4CCCC4)CC3)CC2)cs1	4%[11.4 µM]	11µM*	32%	-35%	-12%
CN(CCOc1ccccc1)CC(O)COc1ccccc1 (centres undefined)	-8%	?	13%	-5%	·
COC(=O)c1ccc(-n2c(/C=C\c3cccc(Br)c3)nc3ccccc3c2=O)cc1	-15%	9%[59 µM]	25%	1%	·
O=C1Nc2cc(S(=O)(=O)N3CCCC3)ccc2N2CCCC12 (centres undefined)	-16%	22µM*	31%	?	-22%
O=[N+]([O-])c1ccc2nc(SCc3ccccc3Cl)sc2c1	?	?	-10%	-38%	-6%
CCCC(c1nnnn1CCc1ccccc1)N1CCN(C(=O)c2ccco2)CC1 (centres undefined)	-16%	?	44%	-34%	2%
COc1ccc2c(CC(=O)OCC(=O)Nc3ccc4c(c3)OCO4)coc2c1	20µM*	?	?	?	·
SMILES	JMJD2A Tudor	G9a block	HP1b chromo inh	BAZ2B inh	L3MBTL1 block
COC(=O)C1=C(C)NC(=O)/C1=C\c1cc(C)n(-c2cccc(C)c2)c1C	45µM*	-2%[12.7 µM]	20µM*	40µM*	·
CCc1cccc2c(C(=O)CSc3nnc(C4CC4)o3)c[nH]c12	-1%	38%[12.7 µM]	56%	-4%	4%
COC(=O)c1sc(SC)c(S(=O)(=O)C(C)C)c1N/N=C(\C#N)C(=O)c1ccccc1	?	45µM*	-14%	-29%	-15%
COc1ccc(C(=O)CC(=O)C(=O)Nc2ccccc2)cc1	-14%	-1%	50%	71µM*	·
CCOc1ccc(S(=O)(=O)N(C)CC(=O)NCc2ccco2)cc1	-10%	-17%[59 µM]	14%	-2%	·
COc1ccc(S(=O)(=O)NNC(=O)c2cccs2)cc1	-9%	45µM*	27%	-12%	-10%
Fc1ccc(/C=N/Nc2nn[nH]n2)cc1	-18%	3%	50%	?	9%
COc1cccc(C(=O)Nc2ccc3nc(SCCOc4ccccc4)sc3c2)c1	-12%	6%[59 µM]	39%	3%	·
CC(C)c1nc2ccc(C(=O)NCc3ccc(F)cc3)cc2o1	-12%	2%[59 µM]	1%[57 µM]	2%	·
COc1cc(C2c3c(oc4ccccc4c3=O)C(=O)N2Cc2ccc(C)cc2)ccc1O (centres undefined)	4%	4%[59 µM]	?	4%	·
CCN1C(=O)CC(N2CCC(C(=O)N3CCCCCC3)CC2)C1=O (centres undefined)	-3%	-12%	27%	?	-5%[11.4 µM]
O=C(CNCCC1=CCCCC1)Nc1ccc(N2CCCCCC2)cc1	20µM*	?	16µM*	13µM*	?
CN(C)CCCN1c2ccccc2Sc2ccc(Cl)cc21	20µM*	71µM*!	?	40µM*	-21%
O=C(/C=C/c1cccs1)NC(=S)Nc1ccccc1	?	·	2%	32µM*	-21%
CCOC(=O)c1sc2nc3c(SCCC(=O)O)cc(C(=O)c4cc(OC)ccc4O)cn3c(=O)c2c1C	14µM*	11µM*	-12%	35µM*	?
CCOc1ccc(NC(=O)CC2C(=O)N(c3ccccc3)C(=O)N2Cc2ccc3c(c2)OCO3)cc1 (centres undefined)	-21%	8%[59 µM]	9%	-15%	·
CCOc1ccc(NC(=O)CN2CCN(CC(=O)Nc3ccc(N(CC)CC)cc3)CC2)cc1	-6%	?	20%[57 µM]	-2%	·
CC(C)(C)c1ccc(C(=O)Nc2ncn[nH]2)cc1	9%	?	30%	?	1%
Cc1ccc(S(=O)(=O)N2CCN(Cc3cccc(F)c3)CC2)cc1	3.2µM*	·	?	·	·
COc1ccc(-c2nc(C(=O)O)cs2)cc1OC	?	?	16%	-1%	-11%
COc1ccc(/C=N/n2c(-c3n[nH]c4c3CCC4)n[nH]c2=S)cc1OC	1.4µM*	?	-16%	-30%	-16%
CC1(C)CC(=O)c2cc(-c3nc(-c4ccc(Cl)cc4)cs3)c(=O)n(-c3cccc(F)c3)c2C1	28%	-48%[59 µM]	53%	17%	·
O=C(Nc1ccccc1NC(=O)c1ccccc1Cl)c1ccccc1Cl	5%	·	43%	-4%	-2%
O=S(=O)(c1ccc(OC(F)(F)F)cc1)N1CCCC(N2CCOCC2)C1 (centres undefined)	-5%	·	45%	10%	1%
